This is part of a sample that, as a whole, favours compounds with a hit. Of some 83,000 tested, about 20% had one in any assay.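 Interpretation: 100, growth as untreated; towards 0, rising growth inhibition; 0, no net growth; 0 to -100, cell death. Compounds scoring below 10 were considered active.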
Key:
Assay in all cases: NCI-60 one-dose screen, 48 h (100 = growth as untreated, 0 = no growth, -100 = all killed)
NCI-H23 lung = conditions: 10 µM unless noted
NCI-H226 lung = conditions: 10 µM unless noted
DU-145 prostate = conditions: 10 µM unless noted
MDA-MB-231 breast = conditions: 10 µM unless noted
SF-268 CNS = conditions: 10 µM unless noted
M14 melanoma = conditions: 10 µM unless noted
HCT-15 colon = conditions: 10 µM
HT29 colon = conditions: 10 µM unless noted
PC-3 prostate = conditions: 10 µM unless noted
UACC-62 melanoma = conditions: 10 µM unless noted
LOX IMVI melanoma = conditions: 10 µM unless noted
SK-MEL-28 melanoma = conditions: 10 µM unless noted
OVCAR-8 ovarian = conditions: 10 µM unless noted
OVCAR-5 ovarian = conditions: 10 µM unless noted
SK-OV-3 ovarian = conditions: 10 µM unless noted
OVCAR-3 ovarian = conditions: 10 µM unless noted
NCI/ADR-RES ovarian = conditions: 10 µM unless noted
SW-620 colon = conditions: 10 µM unless noted
KM12 colon = conditions: 10 µM unless noted
MCF7 breast = conditions: 10 µM unless noted

Measured: growth

COC(C)(C)CCC[C@H](C)C/C=C/C(C)=C/C(=O)OC(C)C
inactive: NCI-H23 lung 78.7% | NCI-H226 lung 103% | DU-145 prostate 113% | MDA-MB-231 breast 102% | SF-268 CNS 103% | M14 melanoma 100% | HCT-15 colon 101% | HT29 colon 88% | PC-3 prostate 88.7% | UACC-62 melanoma 96.6% | LOX IMVI melanoma 92.9% | SK-MEL-28 melanoma 101% | OVCAR-8 ovarian 98.2% | OVCAR-5 ovarian 128% | SK-OV-3 ovarian 92% | OVCAR-3 ovarian 111% | NCI/ADR-RES ovarian 91.7% | SW-620 colon 105% | KM12 colon 107%

CC12CCC(=O)C=C1CCC1C2CCC2(C)C(C(=O)COC(=O)Cc3ccc(N(CCCl)CCCl)cc3)CCC12 (stereo not drawn)
inactive: NCI-H23 lung 94% | NCI-H226 lung 72.5% | DU-145 prostate 109% | MDA-MB-231 breast 108% | SF-268 CNS 77.9% | M14 melanoma 104% | HCT-15 colon 86.2% | HT29 colon 88.5% | PC-3 prostate 36.1% | UACC-62 melanoma 66.3% | LOX IMVI melanoma 86.4% | SK-MEL-28 melanoma 104% | OVCAR-8 ovarian 79.1% | OVCAR-5 ovarian 119% | SK-OV-3 ovarian 90% | OVCAR-3 ovarian 107% | NCI/ADR-RES ovarian 91.8% | SW-620 colon 75.6% | MCF7 breast 70.5% | KM12 colon 101%

c1ccc2nc(OCCN3CC3)ccc2c1
inactive: NCI-H23 lung 74.2% | NCI-H226 lung 83.1% | DU-145 prostate 98.6% | MDA-MB-231 breast 75% | SF-268 CNS 96.6% | M14 melanoma 86.5% | HCT-15 colon 86.5% | HT29 colon 43.8% | UACC-62 melanoma 79.3% | LOX IMVI melanoma 86.3% | SK-MEL-28 melanoma 111% | OVCAR-8 ovarian 78.2% | OVCAR-5 ovarian 86.2% | SK-OV-3 ovarian 96.7% | OVCAR-3 ovarian 74.3% | NCI/ADR-RES ovarian 89.2% | SW-620 colon 64.8% | MCF7 breast 71.4% | KM12 colon 80.3%
